Compound activity as filed in PubChem BioAssay.
A selection follows.
aSyn 5UTR act: Activators working through SNCA 5'UTR binding (MLPCN); alpha-synuclein 5'UTR reporter, activators screen; activity score, % (tested at 7.5 µM), hits read low; hit rate 7.1% among 300,000; in the data active means activity score below about -60%
* marks the source's active call; other numbers are inactive results.

SMILES	aSyn 5UTR act
C=CCOc1ccc(C(=O)NC2CCCCC2)cc1	-161.1*
C/C(=N\Nc1ncc(Cl)cc1Cl)c1ccc2c(c1)OCO2	-78.7*
CC(=O)c1ccc(OCc2cc(C(=O)NCCn3nc(C)cc3C)no2)cc1	-68.5*
CCOc1ccc(-c2cn3ccccc3n2)cc1[N+](=O)[O-]	-159.9*
CN(C)Cc1ccccc1Sc1ccc2c(c1)CCCC2	104.3
COc1ccccc1NC(=O)Nc1ccc2c(c1)OCCO2	-131.3*
C/C(Cl)=C\Cn1c(O)c(N=NC(N)=S)c2cc(Br)ccc21	70.1
COc1ccccc1-c1nnc2sc(-c3cc4ccccc4o3)nn12	76.3
O=[N+]([O-])c1ccc(/C=C/c2ccncc2)cc1	-70.8*
Cc1ccc2c(c1)[nH]c1c(=O)n(Cc3ccco3)cnc12	-118.4*
CC(=O)Nc1ccc(S(=O)(=O)c2ccc([N+](=O)[O-])cc2)cc1	-72.2*
O=C(Nc1csc(Cl)c1)c1ccccc1	-160.6*
N=C1/C(=C/c2ccc(OCc3ccccc3F)cc2)C(=O)N=C2SC(CC(=O)N3CCOCC3)=NN12	-92.9*
C=CCn1c(N)c(C(=O)Nc2ccccc2)c2nc3ccccc3nc21	59.5
CCCOc1ccc(-c2nnc(-c3ccncc3)o2)cc1	-80.4*
C#CCNC(=O)/C=C/c1ccc(OC)cc1	-75.0*
COc1ccc(/C=C/C(=O)c2ccccn2)cc1	-97.7*
CCN(CC)c1ccc(C(=S)NC2CCCCC2)cc1	-64.0*
CC(=C/c1ccccc1)/C=N/NC(=O)c1cccs1	-90.2*
Cc1cccc(NC(=O)c2ccc(Cl)c(S(=O)(=O)N3CCCC3)c2)n1	-68.0*
Clc1ccc(-c2nnc(-c3ccc(Br)o3)o2)c(Cl)c1	-192.4*
CCOc1ccccc1-n1c(SCC(=O)Nc2ccc(CC)cc2)nc2n[nH]c(C)c2c1=N	83.6
CC(C)(C)c1cc(NCCCn2ccnc2)n2ncc(-c3ccc(Cl)cc3)c2n1	-109.1*
Cc1ccc2nc(NC(=O)CSc3nc4ccccc4o3)sc2c1	-143.5*
C/C(=N\OC(=O)c1ccccc1)c1cc(-c2ccc(Cl)cc2)no1	-151.7*
SMILES	aSyn 5UTR act
CCCOc1ccc(-c2nc(N3CCN(C)CC3)c3ccccc3n2)cc1	-134.9*
O=C(COc1ccccc1[N+](=O)[O-])Nc1ccc(NC(=O)c2cc3ccccc3o2)cc1	-118.8*
O=C(Nc1ccccc1)Nc1ccc2ncoc2c1	-119.0*
Cc1ccc2nc(-c3ccccn3)c(NC3CCCC3)n2c1	-165.4*
COC(=O)N/N=C\c1ccccc1OC/C=C/c1ccccc1	-123.0*
O=C(Nc1ccc2c(c1)OCO2)c1cccc(F)c1	-183.4*
CCN1Cc2c(/C=C/c3ccccc3)nc3ccc(OC)cc3c2N(c2cccc(Cl)c2)C1	-66.1*
Clc1nccnc1N/N=C/c1ccc(Br)cc1	-106.0*
CCOc1ccc(C2=Nc3ccccc3C(c3ccc(N4CCOCC4)cc3)=NN2)cc1	-94.5*
N#CC1CC(c2ccccc2)Nc2cc(Cl)ccc2N1 (stereo not drawn)	-330.8*
O=C(Nc1ccc(N2CCCCC2)cc1)c1cncc(Br)c1	-128.4*
O=C1c2ccccc2C(=O)C12OC2c1ccc(Cl)cc1 (stereo not drawn)	-72.2*
COc1ccc(/C=C/C(=O)Nc2cc(C(F)(F)F)ccc2Cl)cc1	-61.6*
CC1CC1C(=O)OCC(=O)NC(=O)NC12CC3CC(CC(C3)C1)C2 (stereo not drawn)	-118.4*
Oc1ccc(N=Nc2ccccc2)cc1	-144.6*
C/C(=N/NC(=O)c1cnccn1)c1cccs1	-65.2*
CCCC1CCc2c(sc(NC(=O)c3cccs3)c2C(N)=O)C1 (stereo not drawn)	-99.0*
Cc1ccc(C(=O)Nc2ccc(Cl)cc2C)c(Cl)c1	-71.1*
CC1=NC(=O)C(N=Nc2cccc(O)c2)N1c1ccccc1 (stereo not drawn)	-259.7*
Cc1ccc(C)c(-c2nnc(NC(=O)c3ccc([N+](=O)[O-])o3)o2)c1	-62.9*
O=C(/C=C\c1ccco1)Nc1cc([N+](=O)[O-])ccc1F	97.4
Cc1cccc(NC2=NC(C)(C)N=C(N)N2)c1	98.4
CCOc1cc(/C=C(/C#N)C(=O)Nc2ccc(O)cc2)cc(Br)c1O	83.7
COc1ccccc1CC(=O)c1ccc(OCc2ccccc2)cc1	-73.2*
O=C(c1ccc([N+](=O)[O-])o1)N1CCc2ccccc21	-190.3*
SMILES	aSyn 5UTR act
COc1ccc(NC(=O)CSc2ccccn2)cc1	-78.7*
Cc1cccc(/C=C/c2nc3ccccc3c(=O)[nH]2)c1	-93.7*
Fc1cc(Cl)c(OCc2noc(-c3ccsc3)n2)c(Cl)c1	-80.7*
Cc1[nH]n(C(N)=S)c(=O)c1N=Nc1ccc(Br)cc1	-90.5*
CCCC(=O)Nc1nc(-c2ccc(Cl)s2)cs1	-114.1*
Cc1ccc(/C(N)=N/OC(=O)Cc2cccs2)cc1	-168.5*
NC(=O)c1c(NC(=O)c2ccccc2F)sc2c1CCCC2	-170.2*
N#Cc1ccsc1NC(=O)CCc1ccccc1	-80.7*
COc1ccc2c(c1)Cc1sc(NC(C)=O)nc1-2	-169.1*
C#Cc1cccc(NC(=O)CSc2nnc(-c3ccc(C(F)(F)F)cn3)o2)c1	-124.3*
Cc1nc2cc(-c3ccccc3)nn2c(C)c1CCC(=O)N1CCN(c2ccccc2)CC1	56.7
CCOc1ccc(OCc2ccc(C(=O)Nc3cccnc3)o2)cc1	-81.2*
Cc1cc(C)c2nc(NNC(=O)c3ccc(S(=O)(=O)N4CCCC(C)C4)cc3)sc2c1 (stereo not drawn)	72.9
Cn1c2ccccc2c(=O)c2ccc(C#Cc3ccccn3)cc21	-137.2*
CCOC(=O)c1ccc(NC(=O)CSc2nc(SC)ns2)cc1	-107.1*
O=C(O)c1ccc(N=NN2CCCCCC2)cc1	-167.5*
COc1cc2c(cc1NC(=O)c1ccncc1)oc1ccccc12	-131.9*
CCCCCCN1C=CC(=C2C(=O)c3ccccc3C2=O)C=C1	107.4
CCOC(=O)c1cnc2c(ccc3ccccc32)c1NCCO	-95.8*
COc1ccc(C(=O)N=c2sc3c(C)ccc(OC)c3n2C)cc1	-114.6*
Cc1cccc(-n2nnc(C(=O)N3CCc4ccccc4C3)c2N)c1	-71.3*
Cc1[nH]c2ccccc2c1/C=C/c1nc2ccccc2c(=O)[nH]1	-98.2*
CN1C(=O)/C(=C\c2ccc(N(C)C)cc2)OC1=S	-67.5*
O=C(COc1ccccc1C(=O)c1cnn(-c2ccccc2)c1)Nc1ccc2ccccc2c1	-136.2*
O=C(Nc1ccc2c(c1)OCCO2)C1CC1c1ccccc1 (stereo not drawn)	-123.5*
SMILES	aSyn 5UTR act
COc1ccc(CNC(=O)c2cc(C3CC3)on2)cc1	-106.2*
COCCNc1c(-c2cc3ccc(C)c(C)c3[nH]c2=O)nc2ccccn12	-153.0*
CCN1CCN(c2nc(Nc3cccc(OC)c3)nc(N)c2[N+](=O)[O-])CC1	-86.4*
O=C(Nc1nc(-c2cccs2)cs1)c1ccc(S(=O)(=O)N2CCCC2)cc1	-95.7*
Cc1cccc(NC(=O)COc2ccc(Br)cc2/C=N/O)c1	-166.6*
Cc1ccc(Nc2nc(-c3c(C)nc4ncccn34)cs2)cc1	84.0
CC(C)c1ccc(O)c(NC(=S)NC(=O)c2ccc3c(c2)OCO3)c1	-124.0*
CCc1ccc(NC(=S)N2CCCCCCC2)cc1	-123.0*
O=C(CSc1ccccn1)Nc1ccc2c(c1)oc1ccccc12	-122.4*
Cc1ccc2c(c1)C(=O)C(=O)N2CCCOc1ccccc1C	-110.1*
COc1ccc(CNC[C@@H](CCCCN(C)Cc2ccc(OC)cc2)N2C[C@H](c3ccccc3)N(CCc3ccc(Cl)c(Cl)c3)C(=O)C2=O)cc1	92.2
Cn1cc(/C=C2/SC(=O)N(c3ccccc3)C2=O)c2ccccc21	-221.4*
O=C(CC(=O)c1ccccc1)Nc1ccc(Cl)cc1	-173.6*
